The subject of test [1] is XIP peptide (Xip251-270) binding. Kind of test: small-molecule binders of XIP peptide, primary screen, biochemical, small-molecule microarray, fluorescence 635/667 nm, 0.1 µg/mL protein (AID 1182). The settings on record: fluorescent protein binding, 635 nm, higher = more signal, called active from +8 up or from −8 down.
In another test the test system is XIP peptide (Xip251-270). Kind of test: small-molecule binders of XIP peptide, primary screen, biochemical, small-molecule microarray, fluorescence 635/667 nm, 0.5 µg/mL protein (AID 1183). The following applies: small-molecule microarray binding, fluorescence 635 nm; higher = more signal.
The nature of test [2]: Plasmodium falciparum growth inhibition, primary screen, strain 3D7, DAPI fluorescence, 100 nL (AID 1184).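 Further: parasites grown inside human red blood cells in medium with human serum.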 The settings on record: P. falciparum 3D7 growth, 3 d, higher = more signal.
Test [3] has as its target Homeobox protein Hox-A13 (Mus musculus) (UniProt Q62424). Kind of test: inhibitors of HoxA13-DNA binding, primary screen, biochemical, fluorescence polarization, labeled oligonucleotide (AID 1185). The settings on record: 15 min, higher = more signal, called active from +8 up or from −8 down.
Test [4] can be described thus: inhibitors of hydroxyurea-induced Chk1 phosphorylation, primary screen, imaging, HeLa, phospho-Chk1 antibody, percent positive cells (AID 1186). The settings on record: hydroxyurea-induced phospho-Chk1 immunofluorescence imaging, higher = more signal.
Test [5] is described as follows: inhibitors of hydroxyurea-induced Chk1 phosphorylation, primary screen, imaging, HeLa, phospho-Chk1 nuclear intensity (AID 1187). The following applies: hydroxyurea-induced phospho-Chk1 immunofluorescence imaging, higher = more signal.

Activity calls are given as the source filed them. Unless noted, how the calls were made is not given here.

Sequence of Homeobox protein Hox-A13 (Mus musculus) (Q62424 whole entry, looked up): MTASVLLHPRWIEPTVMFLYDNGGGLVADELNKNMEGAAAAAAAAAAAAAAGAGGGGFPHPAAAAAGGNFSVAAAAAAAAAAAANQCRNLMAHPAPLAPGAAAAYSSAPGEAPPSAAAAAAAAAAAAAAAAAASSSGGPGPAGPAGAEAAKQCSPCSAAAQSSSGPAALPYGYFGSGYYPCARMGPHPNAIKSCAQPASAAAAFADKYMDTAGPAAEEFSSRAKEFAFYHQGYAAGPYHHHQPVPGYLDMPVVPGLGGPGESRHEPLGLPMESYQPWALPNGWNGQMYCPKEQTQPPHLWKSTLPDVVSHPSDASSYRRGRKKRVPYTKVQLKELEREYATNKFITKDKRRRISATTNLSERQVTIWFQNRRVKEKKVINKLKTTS

Consider `C=CCC(OC(C)=O)[C@@H]1[C@@H](N(Cc2ccc(-c3ccccc3)cc2)C(=O)c2cccc3ccccc23)c2cc(OCCCO)ccc2N1C(=O)Cc1ccc2ccccc2c1` (some centres undefined), for which the composite z-score in test [1] was -0.366 (inactive); in the test on XIP peptide (Xip251-270), 0.579. The z-score was -0.171 in test [2], -1.26 (inactive) in test [3], -0.8 (inactive) in test [4] and -0.493 (inactive) in test [5].
On to `COCCCNC(=O)[C@@]1(Sc2ccc(C)cc2)CC(=O)N(C2Cc3ccccc3C2)[C@@H]1c1ccc(CO)cc1I`, for which the composite z-score in test [1] was 0.0203 (inactive); in the test with XIP peptide (Xip251-270) it was -0.314. For the same compound, the z-score in test [2] is 0.701; in test [3], -2.28 (inactive); in test [4] it was 0.542 (inactive); in test [5], 0.94 (inactive).
Regarding `CC(C)CNC(=O)[C@@H]1c2ccccc2C(=O)N(Cc2cc(F)cc(C(F)(F)F)c2)[C@H]1c1ccc(CO)cc1`, the composite z-score is 1.02 (inactive) in test [1] and 0.891 in the test on XIP peptide (Xip251-270). In addition, the z-score is 0.204 in test [2], -3.02 (inactive) in test [3], -0.478 (inactive) in test [4] and -0.515 (inactive) in test [5].
`CO[C@H]1O[C@H](CO)[C@@H](OC(=O)Nc2ccc(Oc3ccccc3)cc2)[C@H](OC(=O)Nc2ccccc2-c2ccccc2)[C@@H]1OC(=O)Nc1ccccc1-c1ccccc1`: the results for the composite z-score (in test [1]; in the test on XIP peptide (Xip251-270)) were 0.356 (inactive) and 0.759, respectively. The z-score in test [2] was -2.39; in test [3], -1.71 (inactive); in test [4] it was -0.141 (inactive); in test [5], -0.148 (inactive).
Take `[N-]=[N+]=NCc1ccccc1C[C@]1(C(=O)NCC(O)CO)N=C(c2ccc(OCCCO)cc2)O[C@H]1c1ccccc1CN=[N+]=[N-]` (some centres undefined): the composite z-score was 0.311 (inactive) in test [1] and 0.75 in the test on XIP peptide (Xip251-270). In addition, the z-score was -2.78 in test [2], -0.829 (inactive) in test [3], 0.458 (inactive) in test [4] and 0.414 (inactive) in test [5].
As to `C=CCN1Cc2ccccc2C[C@@]2(N=C(c3ccc(OCCCO)cc3)O[C@H]2c2ccccc2)C1=O`, the composite z-score was 0.247 (inactive) in test [1] and 0.691 in the test on XIP peptide (Xip251-270). Moreover, the z-score is -2.09 in test [2], -3.98 (inactive) in test [3], -0.468 (inactive) in test [4] and -0.399 (inactive) in test [5].
With `O=C1O[C@@H](c2ccccc2)[C@@H](c2ccccc2)N2[C@@H](c3ccccc3OCCO)[C@]3(C(=O)Nc4ccc(C#CCCO)cc43)[C@@H](C(=O)Nc3nc4ccccc4s3)[C@H]12`, the results for the composite z-score (in test [1]; in the test on XIP peptide (Xip251-270)) were 0.767 (inactive) and 0.698, respectively. Also, the z-score in test [2] was -2.14; in test [3], -2.2 (inactive); in test [4] it was -0.0607 (inactive); in test [5], 0.0274 (inactive).
`O=C(CS)NCCCCCCNC(=O)[C@@H]1C[C@@H]2C(=O)N3CCC[C@H]3C(=O)N2[C@@H]1c1cccc(OCCO)c1`: the figures for the composite z-score (in test [1]; with XIP peptide (Xip251-270)) were 1.97 (inactive) and 0.864, respectively. The z-score is 0.0153 in test [2], -3.25 (inactive) in test [3], -1.31 (inactive) in test [4] and -0.971 (inactive) in test [5].
For the compound `CCOC(=O)C[C@H]1[C@H](OC(=O)c2ccc(-c3ccccc3)cc2)[C@@H](NC(=O)c2ccc3ccccc3n2)c2cc(OCCCO)ccc2N1C(=O)c1ccccc1`, the composite z-score in test [1] is -0.0549 (inactive); with XIP peptide (Xip251-270) it was 0.266. Further, the z-score in test [2] is -1.1; in test [3] it was -2.05 (inactive); in test [4], 0.188 (inactive); in test [5], 0.16 (inactive).
On to `CN1C(=O)C2C=CC(C(O)Cc3ccccc3)N(N(c3ccccc3)c3ccccc3)C2C1=O` (centres undefined), for which the composite z-score in test [1] is -0.072 (inactive); in the test with XIP peptide (Xip251-270) it was 0.645. In addition, the z-score was -0.077 in test [2], -2.48 (inactive) in test [3], 0.077 (inactive) in test [4] and -0.0628 (inactive) in test [5].
As for `COCCOC(=O)N1C(=O)[C@@]2(c3cc(C#Cc4ccc(OC)cc4)ccc31)[C@H](C(=O)N1CCCCCCC1)[C@H]1C(=O)O[C@H](c3ccccc3)[C@H](c3ccccc3)N1[C@@H]2c1ccc(O)cc1`, the composite z-score in test [1] is 1.73 (inactive); with XIP peptide (Xip251-270), 0.669. Moreover, the z-score in test [2] is -2.31; in test [3], 2.16 (inactive); in test [4], -0.29 (inactive); in test [5], -0.537 (inactive).
`COc1cc(OC)c(C(O)C2C=CC3C(=O)N(c4ccccc4)C(=O)C3N2Nc2ccc(C#N)cc2)cc1Br` (centres undefined): the composite z-score was 3.12 (inactive) in test [1] and 0.796 in the test with XIP peptide (Xip251-270). Also, the z-score in test [2] was -0.365; in test [3], -3.36 (inactive); in test [4], -0.002 (inactive); in test [5] it was -0.795 (inactive).
Consider `C[N+](C)(C)CCCC[C@@H]1NC(=O)[C@@H]2C[C@H](C(=O)O)[C@H](c3ccc(O)cc3)N2C1=O`, for which the composite z-score was 2.65 (inactive) in test [1] and 0.124 with XIP peptide (Xip251-270). The z-score in test [2] was -0.195; in test [3], -1.93 (inactive); in test [4], 0.115 (inactive); in test [5] it was 0.274 (inactive).
For the compound `O=C1C[C@@](C(=O)NCC(F)(F)F)(c2ccc([N+](=O)[O-])cc2)[C@@H](c2ccc(CO)cc2)N1C1CCCCC1`, the composite z-score in test [1] was 0.925 (inactive); in the test with XIP peptide (Xip251-270), 0.871. Besides, the z-score is 0.0369 in test [2], -4.46 (inactive) in test [3], -0.0554 (inactive) in test [4] and -0.32 (inactive) in test [5].
